# Experimental data reported in PubChem BioAssay AID686971 (National Center for Advancing Translational Sciences (NCATS), 2013).
# Screen size: about 360,000 compounds; about 7,500 (2.1%) were called active. Not shown: some 8% with an inconclusive outcome. The call rests on the fitted dose curve; in most records, active means well fitted cell-killing curve with a large enough effect; inconclusive means small, poorly fitted or top-dose-only effect, or effect the other way, or another doubt; inactive means no such curve, though single readings can be large or run the other way. Only a selection was taken, and actives are over-represented in it overall.
# Assay: qHTS for induction of synthetic lethality in tumor cells producing 2HG: qHTS for the HT-1080-IDH1KD cell line;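 on activity, negative = toxicity: 0% = DMSO wells and -100% = cell-free medium wells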
# Details: HT-1080 IDH1 knockdown viability, ATP luminescence, 48 h; series mostly up to 46.1 µM; activity, negative = toxicity: at the top concentration
# Method in brief: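 Luminescent ATP read-out (CellTiter-Glo, 10 min at room temperature) after 48 h compound exposure at 37 °C gave viability of IDH1-knockdown HT-1080 cells. Activity was normalised to DMSO and cell-free wells, then fitted as concentration-response curves.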
# Potency means the concentration at half of the fitted maximal effect.
SMILES,"activity, negative = toxicity",Potency
COc1cccc(C(NC(C)=O)c2nc(-c3cnc4ccccc4c3)cs2)c1 (configuration not stated),3.84% (inactive),–
Cc1ccn2c(-c3csc(Nc4ccc(C(=O)O)cc4)n3)c(C)nc2c1,-27.7% (inactive),–
Cc1ccccc1OCCOc1ccc([N+](=O)[O-])cc1/C=N/n1cnnc1,–,4.61 µM (active)
CS(=O)(=O)/C(C#N)=C/c1cccn1S(=O)(=O)c1ccc([N+](=O)[O-])cc1,-6.02% (inactive),–
COC(=O)c1ccccc1NS(=O)(=O)c1ccc2[nH]c(=O)[nH]c2c1,6.48% (inactive),–
O=C(CCCN1C(=O)C(c2ccccc2)Oc2cccnc21)Nc1ccccc1Br (configuration not stated),0.333% (inactive),–
NC(=O)CSc1nnc(-c2cccc(S(=O)(=O)N3CCOCC3)c2)o1,-2.93% (inactive),–
Cc1ccccc1CN1C(=O)CSCC1(C)C(=O)Nc1c(C)cccc1C (configuration not stated),13.5% (inactive),–
O=S1(=O)C[C@@H](N2CCN(CCO)CC2)[C@H](COCc2ccccc2)N1,-5.58% (inactive),–
O=C(CCl)Nc1cccc(CP(=O)(c2ccccc2)c2ccccc2)c1,–,5.17 µM (active)
CCOC(=O)COc1nc(C)cc(C(F)(F)F)c1C#N,23.4% (inactive),–
CCOc1c(OC)cc(C2C(C#N)=C(N)Oc3n[nH]c(-c4ccncc4)c32)cc1OC (configuration not stated),16.6% (inactive),–
CCCCCCCCN1C(=O)[C@H](CC(=O)NCC23CC4CC(CC(C4)C2)C3)C[C@@]2(C(=O)OC)CCCCC=C12,4.09% (inactive),–
C[C@@H](NC(=O)OC(C)(C)C)c1nnc(S(=O)(=O)Cc2ccccc2)o1,–,18.4 µM (active)
Cc1ccc2[nH]c(C(=O)O)c(NC(=O)c3ccccc3[N+](=O)[O-])c2c1,9.67% (inactive),–
COC(=O)CSC1=C(C#N)C(c2ccccc2OC)C(C(=O)OC)C(=O)N1 (configuration not stated),5.07% (inactive),–
CCCCOC(=O)Nc1nnc(CC(=O)NCc2ccccc2)s1,–,5.17 µM (active)
CCCC(=O)N1CCC1(C)C(=O)NCc1ccc(SC)cc1 (configuration not stated),18.2% (inactive),–
O=[N+]([O-])c1ccccc1/C=C/CN1CCC(O)CC1,-1.05% (inactive),–
CCCCN1CC(COCc2ccccc2)OCCS1(=O)=O (configuration not stated),8.5% (inactive),–
O=C1CC(c2ccccc2)=NN1c1ccc([N+](=O)[O-])cc1,–,20.6 µM (active)
Cc1ccc2nc(Nc3ccccc3O)nc(-c3ccccc3)c2c1,-0.715% [at 9.24 µM] (inactive),–
O=C(Nc1cccc(Cl)c1)c1cc([N+](=O)[O-])ccc1N1CCN(CCO)CC1,-0.581% (inactive),–
COc1ccc(C(C)(NC(C)=O)c2nc(-c3ccc(S(C)(=O)=O)cc3)cs2)cc1 (configuration not stated),8.14% (inactive),–
COc1ccc(CC2c3cc(OC)c(OC)cc3CC[N+]2(C)CCC(=O)OCCCCCOC(=O)CC[N+]2(C)CCc3cc(OC)c(OC)cc3C2Cc2ccc(OC)c(OC)c2)cc1OC (configuration not stated),–,20.6 µM (active)
Cc1cccc(-c2cnc(C(O)c3cc(C)cc(C)c3)[nH]2)c1 (configuration not stated),-12.6% (inactive),–
CCOc1cc(C=NNC(=O)CCCC(=O)NN=Cc2ccc(O)c(OCC)c2)ccc1O,12.7% (inactive),–
